Consider 16 molecules from PubChem BioAssay (NCI).

The structures appear in SMILES notation. About 83,000 compounds went through this panel and 20% of them were active in at least one assay; those are over-represented in the sample as a whole.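 Step 1: grow cells in 96-well plates. Step 2: add test compound at a single concentration. Step 3: incubate 48 h. Step 4: record percent growth.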 Values without a mark were called inactive. Calls of active or inactive are those of the source. How the source made its calls: active means growth percent below 10; inactive means the rest.

Among the test systems are T-47D breast; BT-549 breast; MDA-MB-435 melanoma; SW-620 colon; MCF7 breast; HCT-116 colon; HCC-2998 colon; KM12 colon.
What all share (experiment): NCI-60 one-dose screen, 48 h (100 = growth as untreated, 0 = no growth, -100 = all killed)
Holding throughout (conditions): 10 µM unless noted

As to `CC(CCc1ccccc1)NC(=O)c1n[nH]c(=O)c2ccccc12` (stereo not drawn), the growth in the experiment with T-47D breast was 95.8%; with BT-549 breast, 98.9%; in the experiment on MDA-MB-435 melanoma, 108%; with SW-620 colon, 100%; in the experiment with MCF7 breast, 90.7%; with HCT-116 colon it was 97%. For the same molecule, the results for the growth in the experiment on HCC-2998 colon and with KM12 colon were 156% and 109%, respectively.
As to `COc1cc(-c2nc(-c3nc4ccccc4[nH]3)cc3c2[nH]c2ccccc23)cc(OC)c1OC`, the growth in the experiment with T-47D breast was 25%; with BT-549 breast, 27%; with MDA-MB-435 melanoma it was 31.1%; in the experiment on SW-620 colon, 56.5%; in the experiment on MCF7 breast it was 42.6%; in the experiment with HCT-116 colon, 23%. The growth in the experiment with HCC-2998 colon is 57.3%; in the experiment on KM12 colon it was 18.7%.
For `Cn1c(=O)c2c(nc3n2CCN(CCc2ccc(OCCN4CCOCC4)cc2)C3)n(C)c1=O`, the growth with T-47D breast is 93.6%; with BT-549 breast, 109%; in the experiment on MDA-MB-435 melanoma, 105%; with SW-620 colon, 105%; in the experiment on MCF7 breast, 95.7%; in the experiment with HCT-116 colon, 109%. Also, the growth in the experiment with HCC-2998 colon is 122%; in the experiment with KM12 colon, 103%.
`COc1cc(/C=C\c2cc(OC)c(OC)c(OC)c2)cc(N/C=C\C(=O)c2c[nH]c3ccccc23)c1OC`: the growth in the experiment on T-47D breast was -5.64% (active); with BT-549 breast, 41.2%; with MDA-MB-435 melanoma, 29.1%; in the experiment with SW-620 colon it was -76% (active); with MCF7 breast, 4.09% (active); with HCT-116 colon it was -82.9% (active). Besides, the growth with HCC-2998 colon was 83.2%; in the experiment with KM12 colon it was 49.2%.
With `NC(=O)NNC(=O)c1ccccc1`, the growth was 111% in the experiment with T-47D breast; 107% in the experiment with BT-549 breast; 105% with MDA-MB-435 melanoma; 108% in the experiment with SW-620 colon; 100% with MCF7 breast; 99.7% in the experiment on HCT-116 colon. The growth is 107% in the experiment on HCC-2998 colon and 103% in the experiment on KM12 colon.
Regarding `Cc1ccc2nc(SCn3nnc4ccccc4c3=O)[nH]c2c1`, the growth in the experiment with T-47D breast is 97%; in the experiment on BT-549 breast, 105%; in the experiment on MDA-MB-435 melanoma, 101%; with SW-620 colon it was 90.6%; in the experiment on MCF7 breast, 87.2%; with HCT-116 colon, 97.1%. Also, the growth in the experiment with HCC-2998 colon is 95.5%; in the experiment on KM12 colon, 161%.
For `COc1cc(C(=O)CCCl)ccc1O`, the growth in the experiment on T-47D breast is 94.7%; in the experiment with BT-549 breast it was 112%; in the experiment with MDA-MB-435 melanoma, 103%; with SW-620 colon, 103%; with MCF7 breast, 80.2%; in the experiment with HCT-116 colon, 100%. Moreover, the figures for the growth in the experiment with HCC-2998 colon and in the experiment with KM12 colon were 103% and 97.1%, respectively.
For the molecule `COc1ccc(/C=N/NC(=O)Cn2c(Cc3cccc4ccccc34)nc3ccccc32)cc1`, the growth with T-47D breast is 85.8%; with BT-549 breast, 107%; in the experiment with MDA-MB-435 melanoma, 103%; in the experiment with SW-620 colon, 109%; in the experiment on MCF7 breast it was 92.4%; in the experiment with HCT-116 colon, 100%. Further, the growth is 107% in the experiment on HCC-2998 colon and 98% with KM12 colon.
In the case of `COc1ccc(Cn2cc(COc3cc(/C=C/C(=O)c4cc(OC)c(OC)c(OC)c4)ccc3OC)nn2)cc1`, the growth in the experiment on T-47D breast was 65.4%; in the experiment with BT-549 breast it was 30.8%; in the experiment with MDA-MB-435 melanoma, 12.5%; in the experiment on SW-620 colon it was 19.8%; in the experiment with MCF7 breast, 21.3%; in the experiment on HCT-116 colon it was 17.9%. Also, the growth in the experiment on HCC-2998 colon was 110%; with KM12 colon, 15.8%.
In the case of `COc1cc(OC)c(C(=O)/C=C/c2ccc(C(F)(F)F)cc2)c(OC)c1`, the growth in the experiment with T-47D breast was 26.6%; in the experiment with BT-549 breast, -3.68% (active); in the experiment on MDA-MB-435 melanoma, 23.8%; in the experiment on SW-620 colon, 9.97% (active); in the experiment with MCF7 breast, 19.7%; in the experiment on HCT-116 colon, 20.4%. The growth was 85% in the experiment on HCC-2998 colon and 36.6% in the experiment on KM12 colon.
As for `COc1cc(C2CC(c3c(C)[n+]([O-])c4ccccc4[n+]3[O-])=NN2)cc(OC)c1OC` (stereo not drawn), the growth in the experiment with T-47D breast was 95.4%; in the experiment on BT-549 breast, 104%; with MDA-MB-435 melanoma, 95.6%; in the experiment with SW-620 colon, 101%; in the experiment on MCF7 breast, 91.8%; in the experiment with HCT-116 colon, 104%. Besides, the growth is 76.1% in the experiment on HCC-2998 colon and 104% in the experiment on KM12 colon.
As for `Cc1nc(Nc2cccnc2)sc1C(=O)/C=C/c1ccc(F)cc1`, the growth was 30.2% in the experiment on T-47D breast; 1.57% (active) in the experiment with BT-549 breast; 2.86% (active) with MDA-MB-435 melanoma; 9.84% (active) in the experiment on SW-620 colon; 14.2% in the experiment on MCF7 breast; 3.7% (active) in the experiment on HCT-116 colon. Also, the figures for the growth with HCC-2998 colon and in the experiment on KM12 colon were 83.4% and 11.3%, respectively.
For the molecule `C[N+](C)(C)c1ccc(CC2c3ccccc3-c3ccccc32)cc1`, the growth in the experiment with T-47D breast is 51.1%; in the experiment on BT-549 breast, 59.2%; in the experiment with MDA-MB-435 melanoma, 90.4%; with SW-620 colon, 86.2%; in the experiment on MCF7 breast, 84.1%; in the experiment with HCT-116 colon, 73.3%. Moreover, the figures for the growth in the experiment on HCC-2998 colon and in the experiment with KM12 colon were 88.8% and 77%, respectively.
Regarding `COc1ccc(-c2nnc(COc3ccc(NS(=O)(=O)c4ccc(OC)cc4)cc3F)o2)cc1`, the growth was 31.6% in the experiment with T-47D breast; 84.7% in the experiment with BT-549 breast; 81.4% with MDA-MB-435 melanoma; 94.3% with SW-620 colon; 69.5% in the experiment on MCF7 breast; 67.2% in the experiment on HCT-116 colon. The results for the growth in the experiment on HCC-2998 colon and in the experiment with KM12 colon were 93.1% and 73.4%, respectively.
For `CN(C)CCCNC(=O)C(c1ccccc1)c1ccccc1`, the growth was 87.9% in the experiment on T-47D breast; 106% in the experiment with BT-549 breast; 108% in the experiment on MDA-MB-435 melanoma; 100% in the experiment on SW-620 colon; 96.3% in the experiment with MCF7 breast; 94.3% in the experiment with HCT-116 colon. The values for the growth with HCC-2998 colon and in the experiment with KM12 colon were 99.1% and 111%, respectively.
Consider `O=C1CCCCN1CCCCC#Cc1ccccc1C#Cc1ccc([N+](=O)[O-])cc1`, for which the growth with T-47D breast is 49.4%; with BT-549 breast, 65.9%; in the experiment on MDA-MB-435 melanoma, 45.5%; in the experiment on SW-620 colon it was 27.3%; with MCF7 breast, 49.6%; in the experiment with HCT-116 colon, 23.1%. In addition, the growth is 67.2% in the experiment on HCC-2998 colon and 27.2% with KM12 colon.
